Compound activity (PubChem)
C diff growth – C. difficile growth inhibitors, primary screen, HTS. Clostridium difficile clinical isolate growth, OD600, 24 h; active compounds read low. growth activity, negative = inhibition, % at 16 µg/mL (by protocol). 0.25% of 86,000 active. AID 1259249, 2017;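 active = mean growth activity at or below -80% and every replicate also at or below -80%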
T cruzi growth – T. cruzi intracellular proliferation inhibitors, primary screen, cell-based, beta-gal Tulahuen parasites, NIH3T3 host, luminescence; 5.9% of 77,000 active; T. cruzi beta-gal in NIH3T3, GalScreen luminescence, 90 h; inhibition, % at 8.34 µM;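 active = mean inhibition above about 93%, with at least 55% of replicates each passing it, limit read from the data, passing the limit was not always enough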
Pf Dd2 growth – P. falciparum Dd2 growth inhibitors, primary screen, SYBR Green fluorescence, single dose replicates; 72 h; active compounds read low; activity change, % at 10 µM; 2.3% of 94,000 active; AID 1159554, 2015; in the data active = activity change below about -80%
Hits are given with their value; ! = not confirmed by another sample. Compounds with a hit are over-represented: about 6.7% of the library has one in this group of screens.

Screening O=C(C[C@H]1C[C@@H]2c3cc(NC(=O)Nc4ccc(F)cc4)ccc3O[C@@H]2[C@@H](CO)O1)NC1CCCCC1 returned C diff growth inactive, T cruzi growth inactive and Pf Dd2 growth inactive.
Screening COc1ccc(NC(=O)N2CC3(C2)CN(CC2CC2)[C@H](CO)c2c3c3ccc(OC)cc3n2C)cc1 returned C diff growth inactive and Pf Dd2 growth inactive.
Screening C[C@@H]1CN([C@H](C)CO)C(=O)c2cc(NS(=O)(=O)c3ccc(F)cc3)ccc2O[C@@H](C)CCCCO[C@H]1CN(C)S(=O)(=O)c1ccc(F)cc1 returned C diff growth inactive and Pf Dd2 growth inactive.
O=S(=O)(c1ccccc1)N1C[C@H]2[C@@H](c3ccccc31)[C@@H](CO)N2Cc1ccc(F)cc1 was read as C diff growth inactive, T cruzi growth inactive and Pf Dd2 growth inactive.
`C[C@@H]1CN([C@@H](C)CO)C(=O)c2c(c3ccccc3n2C)-c2ccccc2CO[C@H]1CN(C)C(=O)Cc1ccccc1` gave C diff growth inactive, T cruzi growth inactive and Pf Dd2 growth -86.
`C[C@@H]1CN([C@@H](C)CO)C(=O)c2cc(C#Cc3ccccc3F)cnc2O[C@H]1CN(C)S(C)(=O)=O` gave T cruzi growth inactive and Pf Dd2 growth inactive.
Screening C[C@@H]1CN([C@@H](C)CO)C(=O)c2cccc(NS(=O)(=O)c3ccccc3)c2O[C@@H]1CN(C)Cc1ccc(Oc2ccccc2)cc1 returned C diff growth inactive, T cruzi growth inactive and Pf Dd2 growth inactive.
`CO[C@@H]1CN(C)C(=O)c2ccc(NC(=O)c3nc4ccccc4s3)cc2OC[C@@H](C)N(Cc2ccncc2)C[C@H]1C` gave Pf Dd2 growth -97.
Screening C[C@@H]1CCCCO[C@@H](CN(C)Cc2ccc(Cl)c(Cl)c2)[C@H](C)CN([C@H](C)CO)C(=O)c2cc(NC(=O)c3ccccc3)ccc2O1 returned C diff growth inactive and Pf Dd2 growth -81.
Screening COc1ccc(S(=O)(=O)Nc2ccc3c(c2)CC(=O)N([C@H](C)CO)C[C@H](C)[C@H](CN(C)Cc2ccc(C(=O)Nc4ccccc4N)cc2)O3)cc1 returned C diff growth inactive, T cruzi growth inactive and Pf Dd2 growth -81.
`CC(C)NC(=O)Nc1ccc2c(c1)C(=O)N(C)[C@H]1CC[C@H](CC(=O)NC3CCCCC3)O[C@H]1CO2` gave C diff growth inactive, T cruzi growth inactive and Pf Dd2 growth inactive.
CCN1[C@@H]2c3ccc(-c4ccc(F)cc4)c(=O)n3C[C@@H]2[C@@H](CO)[C@@H]1C(=O)Nc1ccccc1 was read as C diff growth inactive and Pf Dd2 growth inactive.
For C[C@@H]1CCCCO[C@H](CN(C)S(=O)(=O)c2cccs2)[C@@H](C)CN([C@H](C)CO)C(=O)c2cc(NS(C)(=O)=O)ccc2O1 the results were C diff growth inactive, T cruzi growth inactive and Pf Dd2 growth inactive.
`C[C@H](CO)N1C[C@H](C)[C@H](CN(C)C(=O)Nc2cc(F)ccc2F)Oc2cc(-c3ccc(C#N)cc3)ccc2S1(=O)=O` gave C diff growth inactive, T cruzi growth inactive and Pf Dd2 growth inactive.
For COc1ccccc1NC(=O)N[C@@H]1CC[C@H](CCNC(=O)Cc2ccccn2)O[C@@H]1CO the results were C diff growth inactive and Pf Dd2 growth inactive.
Screening C[C@H]1CN([C@@H](C)CO)C(=O)c2cccc(NS(=O)(=O)c3ccc(F)cc3)c2O[C@H]1CN(C)Cc1ccc(Cl)c(Cl)c1 returned C diff growth inactive, T cruzi growth inactive and Pf Dd2 growth -82.
C[C@@H]1CN([C@H](C)CO)C(=O)c2cc(NS(C)(=O)=O)ccc2O[C@@H](C)CCCCO[C@@H]1CN(C)Cc1ccc(Cl)c(Cl)c1 was read as C diff growth inactive, T cruzi growth inactive and Pf Dd2 growth -88.
For C[C@@H]1CN([C@@H](C)CO)C(=O)c2cc(NC(=O)c3ccccc3)ccc2O[C@@H](C)CCCCO[C@H]1CN(C)S(=O)(=O)c1ccc(Cl)cc1 the results were C diff growth inactive, T cruzi growth inactive and Pf Dd2 growth -84.
`O=C(C[C@@H]1CC[C@@H]2[C@H](COC[C@@H](O)CN2S(=O)(=O)c2cccc(F)c2)O1)Nc1ccc(-c2ccccc2)cc1` gave C diff growth inactive, T cruzi growth inactive and Pf Dd2 growth inactive.
For COc1ccc(NC(=O)Nc2ccc3c(c2)C(=O)N([C@@H](C)CO)C[C@H](C)[C@@H](CN(C)CC2CC2)OCCCC[C@H](C)O3)cc1 the results were T cruzi growth inactive and Pf Dd2 growth -90.
For C[C@@H]1CN([C@H](C)CO)C(=O)c2cccc(NS(=O)(=O)c3ccccc3)c2O[C@@H]1CN(C)Cc1ccc(C(=O)Nc2ccccc2N)cc1 the results were C diff growth inactive and Pf Dd2 growth -85.
Screening C[C@H](CO)N1C[C@H](C)[C@@H](CN(C)Cc2ccc(Cl)c(Cl)c2)Oc2ccc(NS(=O)(=O)c3ccc(F)cc3)cc2CC1=O returned T cruzi growth inactive and Pf Dd2 growth inactive.
`C[C@@H]1CCCCO[C@H](CN(C)Cc2ccc(Cl)c(Cl)c2)[C@@H](C)CN([C@@H](C)CO)C(=O)c2cc(NC(=O)NC3CCCCC3)ccc2O1` gave C diff growth inactive and Pf Dd2 growth inactive.
For CN1c2ccc(Br)cc2[C@@H]2[C@@H](CCN2S(=O)(=O)c2ccccc2)[C@@H]1CO the results were C diff growth inactive, T cruzi growth inactive and Pf Dd2 growth inactive.
COc1ccc(-c2ccccc2[C@H]2[C@@H](C#N)N(C(=O)NC3CCCC3)[C@H]2CO)cc1 was read as C diff growth inactive and Pf Dd2 growth -94.
Screening COc1ccc(NC(=O)N(C)C[C@@H]2Oc3ccc(NS(=O)(=O)c4ccc(C)cc4)cc3CC(=O)N([C@@H](C)CO)C[C@@H]2C)cc1 returned T cruzi growth inactive and Pf Dd2 growth inactive.
For N#C[C@H]1[C@@H](c2ccc(C#CC3CCCCC3)cc2)[C@H](CO)N1S(=O)(=O)c1ccccc1 the results were C diff growth inactive, T cruzi growth inactive and Pf Dd2 growth inactive.
For C[C@@H]1CCCCO[C@@H](CN(C)Cc2ccc(C(F)(F)F)cc2)[C@H](C)CN([C@@H](C)CO)C(=O)c2cc(NS(=O)(=O)c3ccc(Cl)cc3)ccc2O1 the results were C diff growth inactive, T cruzi growth inactive and Pf Dd2 growth inactive.
CCC(=O)Nc1ccc2c(c1)OC[C@@H](C)N(C(=O)Cc1ccccn1)C[C@H](C)[C@H](OC)CN(C)C2=O was read as C diff growth inactive and Pf Dd2 growth inactive.
COc1cc(CN2[C@@H]3CNC[C@H]2C3c2ccc(/C=C/c3ccccc3)cc2)cc(OC)c1 (stereo partly drawn) was read as C diff growth -93! and Pf Dd2 growth inactive.
COCC(=O)N1CCC2(CC1)CN(Cc1cc(F)ccc1F)[C@@H](CO)c1[nH]c3cc(OC)ccc3c12 was read as Pf Dd2 growth inactive.
Screening COc1ccc2c3c(n(C)c2c1)[C@H](CO)N(Cc1ccccc1)CC31CCN(C(=O)c2ccccc2F)CC1 returned C diff growth inactive and Pf Dd2 growth inactive.
